# From PubChem BioAssay
# Shown are actives, neighbours in structure and some others; about 4% of the full set was active somewhere.
# Peg3 promoter: Peg3 promoter-driven luciferase inhibitors, primary screen, cell-based, HeLa, luciferase luminescence; inhibition, % at 20 µM; HeLa PEG-Prom luciferase reporter, overnight; actives 1.7% (n = 360,000);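 active = inhibition of at least 50% at 20 µM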
# MITF TRPM1 inh: inhibitors of MITF-dependent TRPM1 promoter reporter, primary screen, cell-based, SK-MEL-5, single point, luciferase; SK-MEL-5 TRPM1 promoter luciferase, 24 h; inhibition, % at 12.5 µM; actives 0.83% (n = 330,000); AID 488899, 2010;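 active = mean inhibition across replicates of 60% or more, whatever share of single replicates reaches that level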
# TROY NFkB inh: inhibitors of TROY-driven NF-kB signaling, primary screen, Q293 LMP1-TROYcd cells, NF-kB luciferase, uHTS. Q293 LMP1-TROYcd NF-kB luciferase reporter, 4 h. inhibition, % at 10 µM. AID 1347056, 2019. actives 0.98% (n = 360,000);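 active = compounds whose plate-normalised and pattern-corrected inhibition of the luciferase reporter signal at the single screening dose is 50% or more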
# HIF-2a inh: HIF-2a reporter inhibitors, primary screen, luminescence, 786-0 RCC cells; 786-0 RCC cells HIF-2a reporter, luciferase luminescence, overnight; inhibition, % at 18.8 µM; actives 0.72% (n = 360,000);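 active = inhibition of the luminescence signal of 40% or more relative to plate controls, in a single-dose primary screen at 18.75 µM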
# TWEAK-Fn14 inh: inhibitors of TWEAK-Fn14 signaling, primary screen, luciferase reporter cells, uHTS; TWEAK-stimulated Fn14 reporter cells, luciferase luminescence, 8 h; inhibition, % at 10 µM; actives 2% (n = 360,000); in the data active = inhibition above about 50%
# LMP1 NFkB inh: EBV LMP1-driven NF-kappaB luciferase reporter inhibitors, primary screen, cell-based, luminescence, single point. LMP1-induced NF-kappaB luciferase reporter cells. inhibition, % at 12.5 µM. actives 0.69% (n = 350,000); in the data active = inhibition above about 41%;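 also: 0% = neutral control wells and 100% = reference inhibitor control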
# Mdm2-MdmX confirm: retested Mdm2-MdmX interaction blockers, confirmation, cell-based, luminescence, single concentration, set 2; actives 99% (n = 740); AID 504601, 2011; shares compounds with HIF-2a inh; SaOS-2 split-luciferase Mdm2/MdmX complementation; inhibition, % at 8 µM;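 active = mean inhibition of the luminescence signal across two replicates at or above 26 percent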
# Target sequence (O15151 whole entry, looked up): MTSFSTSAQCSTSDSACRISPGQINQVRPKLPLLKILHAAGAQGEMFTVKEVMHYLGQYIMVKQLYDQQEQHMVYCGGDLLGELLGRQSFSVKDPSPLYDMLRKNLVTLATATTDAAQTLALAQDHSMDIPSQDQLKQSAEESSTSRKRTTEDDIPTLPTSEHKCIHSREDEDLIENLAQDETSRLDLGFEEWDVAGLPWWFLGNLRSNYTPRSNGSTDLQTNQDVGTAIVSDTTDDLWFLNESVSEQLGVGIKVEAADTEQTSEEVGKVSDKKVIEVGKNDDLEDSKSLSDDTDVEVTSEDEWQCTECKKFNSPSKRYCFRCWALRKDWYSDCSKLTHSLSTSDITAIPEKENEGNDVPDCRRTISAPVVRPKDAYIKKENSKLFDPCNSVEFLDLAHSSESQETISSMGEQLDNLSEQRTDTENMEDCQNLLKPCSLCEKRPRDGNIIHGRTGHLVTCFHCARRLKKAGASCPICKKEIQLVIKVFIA
# Target sequence (Q00987 whole entry, looked up): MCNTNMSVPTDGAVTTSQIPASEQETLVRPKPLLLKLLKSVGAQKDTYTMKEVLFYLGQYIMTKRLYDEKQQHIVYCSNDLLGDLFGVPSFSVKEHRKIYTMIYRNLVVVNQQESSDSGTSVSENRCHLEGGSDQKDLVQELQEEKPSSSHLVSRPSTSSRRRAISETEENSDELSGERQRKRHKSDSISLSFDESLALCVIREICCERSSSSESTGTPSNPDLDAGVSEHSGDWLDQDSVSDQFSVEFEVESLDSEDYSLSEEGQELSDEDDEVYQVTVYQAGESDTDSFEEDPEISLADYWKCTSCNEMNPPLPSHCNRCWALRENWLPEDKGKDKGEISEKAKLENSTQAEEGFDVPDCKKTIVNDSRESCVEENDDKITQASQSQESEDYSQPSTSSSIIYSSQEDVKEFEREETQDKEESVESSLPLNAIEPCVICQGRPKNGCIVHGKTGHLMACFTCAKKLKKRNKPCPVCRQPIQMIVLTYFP
# HIF-2a inh conf: HIF-2a reporter inhibitor retest, confirmation, luminescence, 786-0 RCC cells; shares compounds with HIF-2a inh; HIF-2a luciferase reporter luminescence, overnight; inhibition, % at 18.8 µM; actives 56% (n = 1,800); AID 651580, 2012;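 active = mean inhibition across four replicates of at least 40 percent at the single tested concentration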
# HIF-1a cs: HIF-1a luciferase reporter signal reduction – MiaPaCa-2 cells, single concentration, counter-screen for HIF-2a inhibitor project, confirmation. shares compounds with HIF-2a inh. MiaPaCa-2 HIF-1a luciferase reporter, desferoxamine, overnight. inhibition, % at 18.8 µM. actives 72% (n = 1,800). AID 651589, 2012;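 active = mean inhibition of the reporter signal across four replicates at the single tested dose of 50% or more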
# * = called active by the depositor; x = no result given.
SMILES,Peg3 promoter,MITF TRPM1 inh,TROY NFkB inh,HIF-2a inh,TWEAK-Fn14 inh,LMP1 NFkB inh,HIF-2a inh conf,HIF-1a cs,others
COc1ccc(NC(C)=O)c(C)c1,-3,2,13,19,4,4,x,x,
O=C(NCc1ccccc1)c1cc(C2CCCN(C(=O)c3ccccc3)C2)on1 (stereo not drawn),6,x,4,1,-10,x,x,x,
COc1ccc(/C=C/C(=O)c2ccc([N+](=O)[O-])o2)cc1OC,x,x,x,x,x,x,x,x,Mdm2-MdmX confirm=99*
CN(c1ccccc1)S(=O)(=O)c1ccc(NC(=O)c2nc(S(C)(=O)=O)ncc2Cl)cc1,111*,100*,71*,65*,93*,-3,99*,94*,Mdm2-MdmX confirm=103*
CCc1ccc(/C=C/C(=O)c2c(C)cc(C)[nH]c2=O)cc1,64*,28,44,52*,80*,31,24,54*,
Cc1ccc(S(=O)(=O)NC2=NCN(CC(=O)O)CN2)cc1,12,1,-3,14,-22,2,x,x,
O=C(c1cccc(S(=O)(=O)NCc2ccccc2)c1)N1CCN(c2ccccc2Cl)CC1,50,6,11,21,9,-3,x,x,
C=C1C(=O)OC2C=C(CO)C3OC3C3OC3(C)CC(OC(=O)/C(=C/C)COC(C)=O)C12 (stereo not drawn),106*,84*,3,85*,83*,70*,93*,107*,
CN(CC(=O)Nc1ccccc1C(F)(F)F)C(=O)c1ccc(N2C(=O)CCC2=O)cc1,3,4,-11,2,-10,3,x,x,
CC(=NNC(=S)Nc1cccc(Cl)c1)c1ccccn1,93*,33,17,72*,-12,52*,-167,40,
COC(=O)COc1ccc(/C=N/NC(=O)c2ccc(N(Cc3ccccc3)S(C)(=O)=O)cc2)cc1,4,6,6,64*,0,-2,19,-3,
CCOC(=O)C1=C(C)NC(=O)NC1c1cn(-c2ccccc2)nc1-c1cccs1 (stereo not drawn),13,2,-12,2,-17,2,x,x,
O=C(O/C(=C/c1ccccc1)C(F)(F)F)c1ccccc1,6,11,-5,11,-1,8,x,x,
COc1ccc(-c2csc3ncnc(NCCCO)c23)cc1,30,-3,35,41*,65*,52*,9,46,
COc1cc(/C=C/C(=O)c2ccc([N+](=O)[O-])o2)ccc1O,101*,85*,52*,97*,97*,-21,79*,105*,
O=C(COC(=O)c1nc(Cl)c(Cl)c(Cl)c1Cl)NCc1ccccc1,92*,50,32,70*,85*,-30,18,-19,
CCN(CC)C(=O)Oc1ccc(Cl)c2cccnc12,-6,12,8,5,-8,-1,x,x,
CCN(CC)CCNC(=O)c1cc2c(-c3ccc(Cl)cc3)nn(C)c2s1,88*,62*,-74,58*,-71,-249,15,88*,
Cc1c(C(=O)Nc2nonc2-c2ccc(F)cc2)oc2ccc(F)cc12,39,11,39,-7,79*,12,x,x,Mdm2-MdmX confirm=90*
CCOC(=O)c1ccc(Oc2nc(NC(C)(C)C)nc(N(C)C)n2)cc1,30,-3,24,44*,28,13,50*,-8,
COc1ccc(C(=O)Nc2ccc3nc(N4CCOCC4)sc3c2)cc1OC,-3,-3,29,1,-12,-2,x,x,
COc1ccc(Cc2c(-c3cccc(Cl)c3)nc3ccc(Cl)cn23)c(C)c1,-98,x,-43,-192,4,x,x,x,
CC1CCCCN1CC(O)COCc1ccc(Cl)cc1 (stereo not drawn),-4,10,18,18,-9,-3,x,x,
Cc1ccc(S(=O)(=O)Nc2ccccn2)c(C)c1,1,x,4,15,16,3,x,x,
CC(=O)NC(c1ccco1)c1ccc2cccnc2c1O (stereo not drawn),13,52,9,5,26,25,x,x,
SMILES,Peg3 promoter,MITF TRPM1 inh,TROY NFkB inh,HIF-2a inh,TWEAK-Fn14 inh,LMP1 NFkB inh,HIF-2a inh conf,HIF-1a cs,others
O=C(COc1ccc2c3c(c(=O)oc2c1)CCC3)Nc1ccccn1,-87,1,5,-198,45,-7,x,x,
O=c1c2ccccc2nc(COc2ccccc2)n1/N=C/c1cn[nH]c1-c1ccccc1,24,-22,-31,-14,19,7,x,x,
S=C(NCCN(C1CCCCC1)C1CCCC1)Nc1cccc(Cl)c1,-12,-1,20,8,-13,-31,x,x,
CNC[C@@H]1OCc2ccccc2-c2c(n(C)c3ccccc23)C(=O)N([C@H](C)CO)C[C@H]1C,-4,x,15,-2,13,-2,x,x,
CCOc1ccc(C2Nc3ccc4ccccc4c3-c3c2c(=O)oc2ccccc32)cc1 (stereo not drawn),47,29,9,-10,2,-8,x,x,
COc1ccc(C)c2sc(N(CCCN(C)C)C(=O)c3ccc(S(=O)(=O)N4CCc5ccccc5C4)cc3)nc12,102*,96*,38,85*,-168,-9,29,97*,
O=C(Nc1ccc(F)cc1)C(c1cccc(F)c1)N1CCN(C(=O)c2ccco2)CC1 (stereo not drawn),x,x,x,-6,x,x,x,x,
